# Inconclusive results are not listed. A call without a number means that no potency is given here. Values without a mark were called inactive. The source made the active and inactive calls. Calls come from the whole dose curve.
# Molecular target: Thyrotropin receptor (Homo sapiens) (UniProt P16473)
# Assay: qHTS assay to identify small molecule antagonists of the thyroid stimulating hormone receptor (TSHR) signaling pathway (AID 1259385); note: nearly all actives have a fitted effect of over 20% in size
# Conditions: TSHR-HEK293 cAMP HTRF, TSH-stimulated antagonist mode; series mostly up to 92.4 µM
# Description: U.S. Tox21 Program National Center for Advancing Translational Sciences [NCATS] NIH Chemical Genomics Center [NCGC] U.S. Environmental Protection Agency [EPA] National Institutes of Environmental Health Sciences [NIEHS] National Toxicology Program [NTP] U.S. Food and Drug Administration [FDA] Tox21 Assay Overview: TSHR is the receptor for thyrotropin (thyroid stimulating hormone or TSH), a member of the glycoprotein hormone family. TSH is released by the anterior pituitary gland and is the main regulator of thyroid gland growth and development. Upon binding circulating thyrotropin, a G-protein signal cascade activates adenylyl cyclase and […] cAMP concentration is increased. cAMP is a key second messenger involved extensively in cellular signal transduction pathways associated with the majority of G-protein coupled receptors (GPCRs). The activation of these GPCRs by neurotransmitters, lipids, nucleotides, peptides and hormones results in the activation or the inhibition of plasma membrane-bound adenylate cyclase through heterotrimeric G-proteins. A cell-based TSHR assay can be used to screen chemical compounds that modulate TSHR either in agonist or antagonist mode.
# Tox21 Assay Protocol Summary: TSHR-Hek293 cells were dispensed at 800 cells/4uL/well in 1536-well white plates using a Multidrop dispenser. After the assay plates were incubated at a 37C/5% CO2 incubator for 18 hrs, 23 nL of compounds dissolved in DMSO, positive controls or DMSO only was transferred to the assay plate by a pin tool, followed by 1 ul medium containing Ro20-1724. For the antagonist mode screening, 1 uL of TSH was added on the top of the cell/compound mixtures to achieve a final agonist concentration of 1.5 ng/mL. After 30 min of incubation at room temperature, 2.5 ul/well of cAMP-d2 and 2.5 ul/well of anti-cAMP-cryptate were added respectively into the assay plates using a Flying Reagent Dispenser. The plates were incubated at room temperature for 1 hr. The fluorescence intensity in the plates was measured using an Envision plate reader. Each test compound was measured at 15 concentrations and in triplicates.
# Potency is the fitted concentration of half-maximal effect.
# Sequence of Thyrotropin receptor (Homo sapiens) (P16473 whole entry, looked up): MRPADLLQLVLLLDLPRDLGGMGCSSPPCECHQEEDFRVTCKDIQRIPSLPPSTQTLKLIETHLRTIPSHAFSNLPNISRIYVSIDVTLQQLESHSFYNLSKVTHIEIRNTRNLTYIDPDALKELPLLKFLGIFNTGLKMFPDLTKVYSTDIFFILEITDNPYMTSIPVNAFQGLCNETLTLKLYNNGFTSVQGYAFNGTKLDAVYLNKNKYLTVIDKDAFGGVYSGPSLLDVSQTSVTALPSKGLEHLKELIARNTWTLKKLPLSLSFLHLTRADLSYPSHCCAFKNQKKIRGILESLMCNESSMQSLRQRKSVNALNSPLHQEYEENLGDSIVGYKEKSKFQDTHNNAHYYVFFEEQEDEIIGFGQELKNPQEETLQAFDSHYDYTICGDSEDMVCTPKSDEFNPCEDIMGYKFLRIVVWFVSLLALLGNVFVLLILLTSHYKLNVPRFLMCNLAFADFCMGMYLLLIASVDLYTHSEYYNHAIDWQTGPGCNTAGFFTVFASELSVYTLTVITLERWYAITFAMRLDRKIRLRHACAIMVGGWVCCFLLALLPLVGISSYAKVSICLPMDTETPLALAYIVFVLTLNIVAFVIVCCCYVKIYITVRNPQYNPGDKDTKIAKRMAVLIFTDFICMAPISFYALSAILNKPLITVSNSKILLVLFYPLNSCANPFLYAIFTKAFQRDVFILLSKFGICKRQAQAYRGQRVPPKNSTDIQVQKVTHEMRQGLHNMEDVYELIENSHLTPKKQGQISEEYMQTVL
SMILES,Potency,"activity change, negative = inhibition"
Clc1cccc(-c2cc(Cl)cc(Cl)c2)c1,52.5 µM (active),–
CCOC(=O)COc1ccc2c(c1)CC(NCC(O)c1cccc(Cl)c1)CC2 (stereo not given),inactive,–
CCC(=O)Nc1ccc(O)cc1,inactive,–
CC(C)(C)c1cccc(O)c1,inactive,–
CC(C)O,inactive,–
CCCC1CCC(=O)O1 (stereo not given),inactive,–
CC(C)=CCCC(C)CCOC=O (stereo not given),inactive,–
CCc1cc2cc(OC)c(OC)cc2c(Cc2ccccc2)n1,inactive,–
CCC1(C)NC(=O)NC1=O (stereo not given),inactive,–
NCCC(O)(P(=O)(O)O)P(=O)(O)O,inactive,–
OCCN1CCN(CCO)CC1,inactive,–
Oc1ccccc1C=NCc1ccccc1,inactive,–
NS(=O)(=O)c1cc(-c2nn[nH]n2)c(NCc2cccs2)cc1Cl,inactive,–
CS(=O)(=O)c1ccc([C@@H](O)[C@@H](CF)NC(=O)C(Cl)Cl)cc1,inactive,–
NC(Cc1ccc(F)cc1)C(=O)O (stereo not given),–,-1.13% [at 8.39 µM]
Cc1ccsc1C(=CCCN1CCC[C@@H](C(=O)O)C1)c1sccc1C,inactive,–
OCc1ccccc1O,inactive,–
Cc1cc(NS(=O)(=O)c2ccc(N)cc2)nc(C)n1,inactive,–
O=C(O)C(=O)Cc1c[nH]c2ccccc12,inactive,–
CCOC(=O)C1CC(=O)C(=C(O)C2CC2)C(=O)C1 (stereo not given),inactive,–

SMILES,Potency,"activity change, negative = inhibition"
CCOC(=O)C(Br)c1ccccc1 (stereo not given),inactive,–
O=Cc1ccc(O)c(O)c1O,inactive,–
CCCCNc1ccc(C(=O)OCCN(CC)CC)cc1,inactive,–
CCOc1ccc(NS(=O)(=O)c2ccc(N)cc2)nn1,inactive,–
c1ccc(CN(CC2=NCCN2)c2ccccc2)cc1,inactive,–
O=C(O)c1ccccc1Nc1cc(Cl)ccc1C(=O)O,–,2.68% [at 19 µM]
CCCCCCCCCC#N,inactive,–
CC(=O)Oc1cc(C(C)C)c(OCCN(C)C)cc1C,inactive,–
FC(F)(F)C(Cl)(Cl)Cl,inactive,–
CC(Oc1c(Cl)cccc1Cl)C1=NCCN1 (stereo not given),inactive,–
CC(C)C[C@H](NC(=O)OCC1c2ccccc2-c2ccccc21)C(=O)O,inactive,–
Nc1ccc2ccccc2c1S(=O)(=O)O,inactive,–
NC(=O)NS(=O)(=O)c1ccc(Cl)cc1,inactive,–
COc1ccc(Nc2ccc(OC)cc2)cc1,inactive,–
CN1CCN(N)CC1,inactive,–
CCCCC(=O)O[C@]1(C(=O)CO)[C@H](C)C[C@H]2[C@@H]3CCC4=CC(=O)C=C[C@]4(C)[C@@]3(F)[C@@H](O)C[C@@]21C,inactive,–
ICCc1ccccc1,inactive,–
O=S(=O)(O)C(F)(F)F,inactive,–
FC(F)(F)C(F)(F)C(F)(F)C(F)(F)C(F)(F)C(F)(F)C(F)(F)C(F)(F)Br,inactive,–
CCN1CC(CCN2CCOCC2)C(c2ccccc2)(c2ccccc2)C1=O (stereo not given),inactive,–

# Source: PubChem BioAssay (Tox21)
